# Data published in the supplement of paper PMC10849652.
# Of roughly 7,900 targets only a part is listed; those with a hit were picked by preference. About 0.6% of all pairs of compound and target were hits. Values without a mark were called inactive.
# Compound: Cc1ccc(NC(=O)c2ccc(CN3CC[C@H](N(C)C)C3)c(C(F)(F)F)c2)cc1Nc1nccc(-c2cncnc2)n1 [bafetinib]
# Experiment: log2 fold change, soluble protein after heating vs DMSO (PISA); higher = thermal stabilisation; K562 cells, 10 uM, 30 min; active = over 0.2 and 3.5 SD of the protein, either way, in both replicates (recomputed)
# In short: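 K562 cells at 2×10^6 cells/mL were treated with 10 μM compound for 30 min. Aliquots were heated for 3 min across 48°C-58°C, pooled, and extracted in PBS with 0.5% NP-40 at 4°C; soluble protein was the supernatant after 21,000xg for 90 min. Soluble protein was quantified by TMTpro 16plex LC-MS/MS with channel sums equalised, and reported as log2 fold change in thermal stability against DMSO controls, with values from duplicates.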
# UniProt Q12906, sequence (Q12906 whole entry, looked up): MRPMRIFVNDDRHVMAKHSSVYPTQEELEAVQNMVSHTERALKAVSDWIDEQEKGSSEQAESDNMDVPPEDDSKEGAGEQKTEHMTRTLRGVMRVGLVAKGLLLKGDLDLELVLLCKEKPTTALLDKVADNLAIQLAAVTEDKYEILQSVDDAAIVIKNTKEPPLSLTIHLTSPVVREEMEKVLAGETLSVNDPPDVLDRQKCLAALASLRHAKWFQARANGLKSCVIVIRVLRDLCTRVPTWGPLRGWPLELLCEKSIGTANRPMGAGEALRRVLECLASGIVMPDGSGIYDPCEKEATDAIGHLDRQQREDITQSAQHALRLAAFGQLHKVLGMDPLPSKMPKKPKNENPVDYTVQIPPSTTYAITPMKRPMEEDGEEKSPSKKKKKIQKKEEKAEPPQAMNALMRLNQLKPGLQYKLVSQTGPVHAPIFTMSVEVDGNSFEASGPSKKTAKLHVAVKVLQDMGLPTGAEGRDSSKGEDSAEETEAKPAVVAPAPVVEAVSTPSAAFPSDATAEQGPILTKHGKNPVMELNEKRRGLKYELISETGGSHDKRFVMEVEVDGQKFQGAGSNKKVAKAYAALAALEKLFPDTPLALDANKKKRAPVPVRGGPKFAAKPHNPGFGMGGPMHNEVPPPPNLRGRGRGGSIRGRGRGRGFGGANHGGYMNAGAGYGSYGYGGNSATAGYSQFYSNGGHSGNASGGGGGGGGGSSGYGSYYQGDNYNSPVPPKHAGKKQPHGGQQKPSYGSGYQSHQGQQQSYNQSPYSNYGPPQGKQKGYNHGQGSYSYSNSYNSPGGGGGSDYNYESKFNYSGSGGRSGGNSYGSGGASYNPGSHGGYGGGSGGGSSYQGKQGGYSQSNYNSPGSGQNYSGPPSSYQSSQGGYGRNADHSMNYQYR
# UniProt O43318, sequence (O43318 whole entry, looked up): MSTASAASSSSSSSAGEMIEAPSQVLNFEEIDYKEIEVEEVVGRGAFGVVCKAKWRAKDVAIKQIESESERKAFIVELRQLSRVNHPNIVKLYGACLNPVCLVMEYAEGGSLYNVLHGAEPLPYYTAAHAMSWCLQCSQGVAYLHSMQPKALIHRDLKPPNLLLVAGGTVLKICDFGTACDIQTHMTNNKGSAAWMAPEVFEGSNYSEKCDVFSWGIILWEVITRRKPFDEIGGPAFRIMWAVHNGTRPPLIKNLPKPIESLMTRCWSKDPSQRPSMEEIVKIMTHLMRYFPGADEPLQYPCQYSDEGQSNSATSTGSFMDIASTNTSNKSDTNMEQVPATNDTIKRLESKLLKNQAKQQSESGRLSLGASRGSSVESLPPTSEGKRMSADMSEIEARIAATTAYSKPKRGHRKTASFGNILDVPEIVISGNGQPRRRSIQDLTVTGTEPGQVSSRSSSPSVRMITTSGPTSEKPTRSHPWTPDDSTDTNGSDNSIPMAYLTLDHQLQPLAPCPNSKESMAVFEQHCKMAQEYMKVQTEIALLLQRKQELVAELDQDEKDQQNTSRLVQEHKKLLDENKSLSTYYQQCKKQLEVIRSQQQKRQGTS
# UniProt Q15648, sequence (Q15648 whole entry, looked up): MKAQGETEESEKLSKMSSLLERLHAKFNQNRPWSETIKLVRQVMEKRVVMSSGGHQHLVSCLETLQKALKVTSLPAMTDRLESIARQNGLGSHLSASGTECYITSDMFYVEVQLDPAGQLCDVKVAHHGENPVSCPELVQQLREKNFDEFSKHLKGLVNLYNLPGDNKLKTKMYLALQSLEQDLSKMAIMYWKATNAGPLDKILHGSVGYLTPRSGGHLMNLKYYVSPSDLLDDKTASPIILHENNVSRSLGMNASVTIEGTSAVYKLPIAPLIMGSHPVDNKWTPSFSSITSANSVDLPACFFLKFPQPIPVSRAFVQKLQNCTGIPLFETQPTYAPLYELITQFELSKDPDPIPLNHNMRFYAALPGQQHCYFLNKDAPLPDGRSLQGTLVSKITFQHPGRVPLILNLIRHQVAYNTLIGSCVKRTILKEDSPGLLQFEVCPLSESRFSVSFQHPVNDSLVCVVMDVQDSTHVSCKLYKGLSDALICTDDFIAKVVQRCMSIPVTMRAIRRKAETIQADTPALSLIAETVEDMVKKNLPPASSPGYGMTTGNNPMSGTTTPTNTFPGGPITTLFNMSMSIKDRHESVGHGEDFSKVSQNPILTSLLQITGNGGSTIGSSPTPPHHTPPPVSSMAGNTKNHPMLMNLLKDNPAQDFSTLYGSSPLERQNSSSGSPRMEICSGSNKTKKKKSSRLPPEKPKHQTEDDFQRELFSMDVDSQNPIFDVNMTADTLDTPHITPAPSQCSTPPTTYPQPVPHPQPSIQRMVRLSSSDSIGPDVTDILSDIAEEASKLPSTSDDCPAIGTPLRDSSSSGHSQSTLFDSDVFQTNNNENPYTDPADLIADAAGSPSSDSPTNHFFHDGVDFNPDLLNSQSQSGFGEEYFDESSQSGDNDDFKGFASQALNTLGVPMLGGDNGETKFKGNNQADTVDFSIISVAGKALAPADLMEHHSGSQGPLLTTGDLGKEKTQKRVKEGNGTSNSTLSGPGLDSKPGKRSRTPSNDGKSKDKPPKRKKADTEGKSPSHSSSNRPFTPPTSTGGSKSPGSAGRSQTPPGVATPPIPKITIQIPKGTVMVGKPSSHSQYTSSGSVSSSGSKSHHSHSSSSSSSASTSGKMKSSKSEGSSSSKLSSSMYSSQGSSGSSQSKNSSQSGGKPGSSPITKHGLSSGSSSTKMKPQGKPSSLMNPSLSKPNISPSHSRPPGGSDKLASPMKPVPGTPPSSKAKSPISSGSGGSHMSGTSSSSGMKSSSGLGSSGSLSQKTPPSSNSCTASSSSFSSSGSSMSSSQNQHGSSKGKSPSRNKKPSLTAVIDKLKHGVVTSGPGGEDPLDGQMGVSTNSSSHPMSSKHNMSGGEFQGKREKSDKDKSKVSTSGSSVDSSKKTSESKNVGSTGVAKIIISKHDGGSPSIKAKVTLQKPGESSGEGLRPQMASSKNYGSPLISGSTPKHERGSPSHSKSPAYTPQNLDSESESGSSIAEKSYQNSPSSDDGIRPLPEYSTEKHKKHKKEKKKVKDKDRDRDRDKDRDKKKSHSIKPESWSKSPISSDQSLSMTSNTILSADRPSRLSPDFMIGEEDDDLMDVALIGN
# UniProt Q71RC2, sequence (Q71RC2 whole entry, looked up): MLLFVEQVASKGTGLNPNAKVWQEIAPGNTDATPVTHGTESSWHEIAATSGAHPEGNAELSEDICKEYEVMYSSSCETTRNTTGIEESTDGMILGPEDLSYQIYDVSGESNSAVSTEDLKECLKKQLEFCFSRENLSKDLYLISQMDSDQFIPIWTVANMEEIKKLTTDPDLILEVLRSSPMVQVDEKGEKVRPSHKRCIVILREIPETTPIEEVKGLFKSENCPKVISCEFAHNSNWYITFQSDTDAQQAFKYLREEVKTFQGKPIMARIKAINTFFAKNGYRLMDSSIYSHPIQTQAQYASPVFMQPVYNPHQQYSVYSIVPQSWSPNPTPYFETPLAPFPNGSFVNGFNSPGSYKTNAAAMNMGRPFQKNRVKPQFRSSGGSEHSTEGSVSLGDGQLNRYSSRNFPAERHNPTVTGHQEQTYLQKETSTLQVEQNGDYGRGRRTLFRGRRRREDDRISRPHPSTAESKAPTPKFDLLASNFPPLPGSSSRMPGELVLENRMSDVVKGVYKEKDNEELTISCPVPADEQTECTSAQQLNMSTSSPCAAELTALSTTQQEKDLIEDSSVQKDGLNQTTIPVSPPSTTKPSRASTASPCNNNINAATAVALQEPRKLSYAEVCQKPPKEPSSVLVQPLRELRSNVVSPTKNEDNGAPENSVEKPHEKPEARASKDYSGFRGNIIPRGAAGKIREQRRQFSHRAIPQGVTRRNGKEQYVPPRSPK
# UniProt Q8IWA4, sequence (Q8IWA4 whole entry, looked up): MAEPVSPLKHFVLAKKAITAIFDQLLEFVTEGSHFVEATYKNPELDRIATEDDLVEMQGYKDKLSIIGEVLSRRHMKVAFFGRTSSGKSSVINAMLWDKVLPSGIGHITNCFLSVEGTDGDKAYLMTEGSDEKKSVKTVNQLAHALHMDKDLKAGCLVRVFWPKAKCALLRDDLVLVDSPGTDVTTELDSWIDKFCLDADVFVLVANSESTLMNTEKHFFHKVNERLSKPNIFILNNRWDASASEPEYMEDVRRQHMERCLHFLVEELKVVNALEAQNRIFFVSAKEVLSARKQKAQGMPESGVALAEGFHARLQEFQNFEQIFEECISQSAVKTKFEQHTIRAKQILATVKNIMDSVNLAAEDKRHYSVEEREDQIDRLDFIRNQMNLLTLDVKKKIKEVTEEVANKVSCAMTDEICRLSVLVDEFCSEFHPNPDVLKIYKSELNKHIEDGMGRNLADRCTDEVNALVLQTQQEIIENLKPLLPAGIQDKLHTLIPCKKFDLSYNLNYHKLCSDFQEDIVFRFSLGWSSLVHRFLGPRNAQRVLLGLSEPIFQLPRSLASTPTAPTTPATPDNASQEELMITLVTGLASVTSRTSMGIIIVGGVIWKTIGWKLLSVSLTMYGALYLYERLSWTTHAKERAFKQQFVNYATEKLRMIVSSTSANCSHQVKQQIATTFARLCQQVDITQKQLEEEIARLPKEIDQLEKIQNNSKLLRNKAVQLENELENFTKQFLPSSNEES
# UniProt Q16644, sequence (Q16644 whole entry, looked up): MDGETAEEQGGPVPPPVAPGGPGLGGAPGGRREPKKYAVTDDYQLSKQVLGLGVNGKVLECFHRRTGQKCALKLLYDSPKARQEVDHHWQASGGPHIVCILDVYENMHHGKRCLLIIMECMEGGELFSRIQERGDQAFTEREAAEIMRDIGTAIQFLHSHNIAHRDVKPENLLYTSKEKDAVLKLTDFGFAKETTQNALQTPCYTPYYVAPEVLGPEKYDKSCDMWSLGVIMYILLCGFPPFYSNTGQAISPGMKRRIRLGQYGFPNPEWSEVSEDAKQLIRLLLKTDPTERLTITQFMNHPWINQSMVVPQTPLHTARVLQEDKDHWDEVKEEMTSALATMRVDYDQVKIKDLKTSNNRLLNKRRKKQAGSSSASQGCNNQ
# UniProt Q96A72, sequence (Q96A72 whole entry, looked up): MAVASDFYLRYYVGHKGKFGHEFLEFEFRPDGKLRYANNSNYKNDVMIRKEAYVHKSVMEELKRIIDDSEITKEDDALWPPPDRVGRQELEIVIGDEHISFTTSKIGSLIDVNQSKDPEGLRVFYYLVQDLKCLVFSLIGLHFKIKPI
row,Target,log2 fold change
1,LUC7L2 (UniProt Q9Y383),0.035
2,ILF3 isoform 7 (UniProt Q12906),0.082
3,MAGOHB (UniProt Q96A72),-0.015
4,KDM5D isoform 3 (UniProt Q9BY66),0.208
5,LIMD1 (UniProt Q9UGP4),-0.143
6,MED1 (UniProt Q15648),0.016
7,MCL1 (UniProt Q07820),-0.181
8,LIMA1 isoform 4 (UniProt Q9UHB6),-0.115
9,LMBRD1 (UniProt Q9NUN5),-0.065
10,KIF13A (UniProt Q9H1H9),-0.033
11,MARCKSL1 (UniProt P49006),0.04
12,LARP4 isoform 4 (UniProt Q71RC2),0.022
13,KIF21A isoform 4 (UniProt Q7Z4S6),0.051
14,LEMD3 (UniProt Q9Y2U8),-0.171
15,MAP3K7 (UniProt O43318),0.029
16,MAPKAPK3 (UniProt Q16644),0.258
17,MAPK14 isoform 2 (UniProt Q16539),1.73 (active)
18,ITIH4 (UniProt Q14624),-0.319
19,MAGEA9 (UniProt P43362),0.03
20,IMMT isoform 4 (UniProt Q16891),-0.119

row,Target,log2 fold change
1,MEPCE (UniProt Q7L2J0),-0.12
2,LSS (UniProt P48449),0.393
3,LONP2 (UniProt Q86WA8),-0.037
4,KDM3B (UniProt Q7LBC6),-0.005
5,LARP4B (UniProt Q92615),0.022
6,LDLR (UniProt P01130),0.005
7,IRF2BPL (UniProt Q9H1B7),-0.038
8,LTN1 isoform 3 (UniProt O94822),-0.036
9,LARP7 isoform 3 (UniProt Q4G0J3),-0.045
10,LNPK (UniProt Q9C0E8),-0.081
11,MAP2K3 isoform 3 (UniProt P46734),-0.071
12,MICU2 (UniProt Q8IYU8),-0.142
13,MGST3 (UniProt O14880),-0.085
14,KSR1 (UniProt Q8IVT5),0.035
15,IWS1 (UniProt Q96ST2),0.018
16,MFN1 (UniProt Q8IWA4),-0.114
17,MARK3 (UniProt P27448),0.033
18,MDC1 (UniProt Q14676),-0.1
19,MAP4 (UniProt E7EVA0),0.311
